# Source: PubChem
# This is one part of a sample in which hits are shown more often than they occur.
# ST2 inh: inhibitors of human ST2 (IL1RL1) binding to IL-33, primary screen, biochemical, AlphaLISA | Interleukin-1 receptor-like 1 (Homo sapiens), Q01638 | AlphaLISA ST2-Fc/biotin-IL-33 interaction, 1 h | inhibition, % for hits at 17 µM | 78,000 tested, 2.3% active; in the data active = inhibition above about 30%
# Target sequence (Q01638 whole entry, looked up): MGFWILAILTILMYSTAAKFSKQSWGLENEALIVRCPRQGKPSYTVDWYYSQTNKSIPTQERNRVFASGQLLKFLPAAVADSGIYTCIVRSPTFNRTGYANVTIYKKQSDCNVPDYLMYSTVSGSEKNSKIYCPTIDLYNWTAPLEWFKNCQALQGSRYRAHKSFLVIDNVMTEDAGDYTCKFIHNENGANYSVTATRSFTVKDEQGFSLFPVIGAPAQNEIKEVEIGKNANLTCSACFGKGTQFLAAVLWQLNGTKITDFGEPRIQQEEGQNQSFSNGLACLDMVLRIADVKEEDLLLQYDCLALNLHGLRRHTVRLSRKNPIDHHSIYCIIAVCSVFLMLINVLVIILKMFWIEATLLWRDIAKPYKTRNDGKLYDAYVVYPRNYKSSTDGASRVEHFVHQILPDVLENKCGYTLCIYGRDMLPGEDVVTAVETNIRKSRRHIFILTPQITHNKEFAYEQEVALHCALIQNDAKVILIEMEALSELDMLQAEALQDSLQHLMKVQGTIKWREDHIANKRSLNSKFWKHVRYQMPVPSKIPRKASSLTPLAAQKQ
# The depositor's hits bear a star; i = inactive; ! = repeats disagree.
SMILES,ST2 inh
COC(=O)[C@@H]1Cc2ncn(Cc3ccc(Cl)cc3)c2CN1C(=O)COc1ccccc1,i
O=C(O)c1ccccc1CN(Cc1ccccn1)CC1CCCO1 (configuration not stated),i
CC(C)c1[nH]nc2c1C(c1cccc(Cl)c1Cl)C(C#N)=C(N)O2 (configuration not stated),i
COc1ccc(/C=C2\SC(N3CCCC3)=NC2=O)cc1OC,i
CCCN1CCN(S(=O)(=O)c2cccc3cccnc23)CC1,i
CN(Cc1ccc(Sc2nncn2C)o1)C1CCCN(Cc2ccccc2F)C1 (configuration not stated),i
COc1cccc(C2Nc3ccccc3C(=O)N2c2ccc(Cl)cc2)c1OC (configuration not stated),i
O=C(Cc1ccc(Cl)cc1)N1CCN=C1SCc1ccccc1F,i
CN(Cc1cccnc1)C(Cc1ccccc1)C1CCN(C(=O)C23CC4CC(CC(C4)C2)C3)CC1 (configuration not stated),32%*
CCCN1C(=O)/C(=C2\SC(N)=NC2=O)c2cc(Br)ccc21,33%*
O=[N+]([O-])c1ccc(N2CCN(c3ccccc3)CC2)c(S(=O)(=O)N2CCCCC2)c1,50%*
CCCCn1cnc2c(cnn2-c2ccc(F)cc2)c1=O,i
O=c1c2ccccc2ncn1CCCOc1ccc(OCc2ccccc2)cc1,i
CC(=O)NC1=NN(C(C)=O)C2(CCCc3ccccc32)S1 (configuration not stated),i
COC(=N)CN1C(=O)c2ccccc2S1(=O)=O,i
COC(=O)c1sc2ccccc2c1NC(=O)c1cc(OC)cc(OC)c1,i
Cn1c(=O)n(C)c2cc(N=Cc3cc(Br)ccc3O)ccc21,31%*
CC(CN(C)c1nc(-c2cccnc2)nc2c1cnn2C)N1CCOCC1 (configuration not stated),i
CC1(C)C(=O)OC(c2ccccc2F)C2(CCCCC2)C1=O (configuration not stated),i
CCNC(=O)N1CC[C@H]2CC(=O)N(CCN3CCNC3=O)CC[C@H]2C1,i
COc1ccccc1N1CCN([C@@H]2[C@H](O)[C@H](CO)O[C@@H]2CNS(=O)(=O)c2cccs2)CC1,i
COc1ccc(C2=NN(S(=O)(=O)c3ccc(C)cc3)C(c3ccc(F)cc3)C2)cc1OC (configuration not stated),i
Cc1ccc2nsnc2c1NC(=O)COc1ccccc1[N+](=O)[O-],32%*
COc1cccc(NS(=O)(=O)c2ccc(Cl)s2)c1,i
O=S(=O)(Nc1ccc(F)cc1F)c1ccc(F)cc1,i
SMILES,ST2 inh
Cn1c(=O)c2c(nc(N3CCN(c4ccccn4)CC3)n2Cc2ccccc2F)n(C)c1=O,i
O=S(=O)(Cc1ccccc1)NCc1ccncc1,i
CCOC(=O)c1c(-c2ccccc2)oc2ccc(OC)cc12,i
CC/C=C(\C)c1c(-c2ccccc2)ncn1Cc1nc(COC)no1,i
O=C(CCC1CCN(C(=O)NC2CCCCC2)CC1)Nc1ccccc1,i
CCOC(=O)N1CCC(N2CCC(n3nccc3NC(=O)c3ccccc3)CC2)CC1,i
Cc1ccc(-c2ccc(C(=O)NC(C)c3cnn(C)c3)o2)cc1 (configuration not stated),i
CCn1c(C(Cc2ccccc2)NC(=O)C(C)(C)C)nc2ccccc21 (configuration not stated),i
O=S(=O)(c1ccc2ccccc2c1)N1CCn2c(nc3ccccc32)C1,i
Cc1nc2ccc3nc(NC(=O)c4ccccc4Cl)sc3c2s1,i
CC(=O)Nc1ccc(/C=C2/SC(=Nc3ccccc3)NC2=O)cc1,31%*
CCCC(=O)NC(C)c1nc2ccccc2n1Cc1c(F)cccc1Cl (configuration not stated),i
CC(C)(C)C1CCc2onc(C(=O)Nc3cccc(Cl)c3)c2C1 (configuration not stated),i
Cc1ccccc1C(=O)Nc1c(-c2cccs2)nc2ccccn12,i
C#CCNC(=O)CC[C@H]1CNC(=O)[C@@H]2[C@@H](CCN2Cc2ccc(F)cc2)N1C,i
CC(C)S(=O)(=O)c1ncc(CN2CCc3ccccc3C2)n1Cc1ccccc1F,i
CCOc1ccc(N2CC(=O)Nc3ccccc3S2(=O)=O)cc1,i
CC(O)c1cccc(-c2cc(NC3CCNCC3)nc3[nH]ccc23)n1 (configuration not stated),46%*
Oc1oc(-c2ccc(Br)cc2)nc1C=Nc1ccc(Cl)cn1,42%*
O=C1CC(N2CCN(c3ccc(F)cc3)CC2)C(=O)N1c1cccc([N+](=O)[O-])c1 (configuration not stated),i
Cc1noc(C)c1S(=O)(=O)N1CCN(c2cc(-c3cccc(F)c3)ncn2)CC1,i
COc1ccc(-c2csc(/C(C#N)=C/c3ccc(Cl)cc3)n2)cc1,34%*
O=C(CN1C(=O)CSc2ccc(S(=O)(=O)N3CCCCC3)cc21)NCCN1CCCC1,i
CC1CC(=O)C2=C(CCC3(O)C2C(=O)c2cccc(O)c2C3O)C1 (configuration not stated),31%*
NC(=O)c1ccnc(-c2ccccc2-c2ccccc2)c1,i
SMILES,ST2 inh
Nc1nnc(SCC(=O)N2CCc3ccccc32)s1,i
COc1ccc(NC(=O)CCCn2nc([N+](=O)[O-])c(Cl)c2C)cc1,i
O=C(O)CN1C(=O)c2ccc(Br)cc2C1=O,i
COc1cc(OC)cc(C(=O)Nc2ccc(Nc3nc(C)cc(N(C)C)n3)cc2)c1,i
COc1cc(OC)cc(N2C(=O)CC(Sc3ncn[nH]3)C2=O)c1 (configuration not stated),i
O=[N+]([O-])c1ccc(-c2nc(NC3CCCCC3)c3ccccc3n2)cc1,i
C=CCOc1cc(Br)c(/C=C2/NC(=O)NC2=O)cc1OC,i
CN1C[C@@H](NC(=O)NC2CCCCC2)C[C@H]1c1nc(-c2ccccc2)no1,82%*
COc1cccc2cc(-c3nc(-c4ccc(Cl)cc4)cs3)c(=O)oc12,i
Cc1ccc(-c2ccc3nc(CO)[nH]c3c2)c2cccnc12,i
COc1ccc(CCN=CC2=C(O)CC(c3ccccc3)CC2=O)cc1OC (configuration not stated),i
Cc1ccc2nc(-c3ccccn3)c(Nc3ccc4c(c3)OCO4)n2c1,32%*
COc1ccccc1CN1CCSCC1,i
COc1ccc(C(=O)Nc2c3c(nn2C(C)(C)C)CSC3)cc1OC,i
Cn1cc(C(=O)NCC2CCCO2)c2c3ccccc3n(C)c2c1=O (configuration not stated),i
CCOc1ccc(NCC(=O)c2ccc(Br)cc2)cc1,i
O=C1c2ccc(Oc3cccc([N+](=O)[O-])c3)cc2C(=O)N1c1c[nH]c(=O)[nH]c1=O,31%*
CN(C)c1ccc(CNc2ccc3c(c2)ncn3C)cc1,46%*!
CC(C)c1cc(NC2CC(=O)N(CC(C)(C)C)C2)nc(C(F)(F)F)n1 (configuration not stated),31%*
CCOC(=O)C1Nc2c(ccc(C(=O)O)c2C)C2C=CCC12 (configuration not stated),i
CCSCCNc1nc(-c2cccnc2)nc2c1cnn2C,i
O=C(NC1CCCCC1)C1c2ccccc2C(=O)N1C1CCCC1 (configuration not stated),i
COc1ccc(CNC(=O)C[C@@H]2CCNC[C@@H]2Cc2cc(-c3ccc(C(C)(C)C)cc3)on2)cc1,47%*
O=C(C[C@@H]1O[C@H](CNC(=O)C2CC2)[C@@H](O)[C@H]1O)NC1CC1,i
Cc1ccc(C(=O)c2c[nH]c3ccc(Br)cc3c2=O)cc1,33%*
SMILES,ST2 inh
CC1CCCN(CC(O)COc2ccc(C3CCCCC3)cc2)C1 (configuration not stated),i
Cc1ccc(-n2nc3c(c2NC(=O)c2ccccc2C)CSC3)c(C)c1,i
O=C(NCCC(=O)N1CC[C@@H](O)C1)c1ccccc1F,i
Cc1ccc2oc(=O)n(CC(=O)N(Cc3ccsc3)CC(C)C)c2c1,i
CCC(Sc1nnnn1-c1ccccc1)C(=O)Nc1cccc(C(C)=O)c1 (configuration not stated),i
CCOC(=O)c1nn(CCc2ccccc2)c2c1CN(C(=O)C1CC(=O)OC13CCCCC3)CC2 (configuration not stated),i
